Test results as given in the supplement of paper PMC8975748.
Structures can show the parent of a compound that is named as a salt.

Tested on: Saccharomyces cerevisiae BY4741 SeMeCo community
Test: z-score of subpopulation abundance vs DMSO median, subpopulation auxotrophic for H; higher = larger share of this subpopulation than in DMSO controls
Conditions: 10 µM; 24 h; SM minimal medium; subpopulation (auxotrophy): H
Protocol: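 Fluorescent four-plasmid SeMeCo (self-establishing metabolically cooperating S. cerevisiae BY4741 community; plasmids pH-mRuby2, pL-mWasabi, pU-eCFP, pM-TagRFP657) was grown 24 h in minimal SM medium with each Selleck FDA-approved drug at 10 µM in 384-well plates. Cells were fixed and imaged by high-content confocal microscopy. For each auxotrophic subpopulation (and the prototroph), a z-score gives the deviation from the DMSO vehicle-control population median.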

In order of falling “z-score of subpopulation abundance” value:
1. CCCCCCCCCCCCCCCC[n+]1ccccc1 [Cetylpyridinium Chloride]  19.3
2. CC(C)N(CCC(C(N)=O)(c1ccccc1)c1ccccn1)C(C)C (centres undefined) [Disopyramide]  1.28
3. C[C@@H]1CC[C@H]2[C@@H](C)C(=O)O[C@@H]3O[C@@]4(C)CC[C@@H]1[C@]32OO4 [Artemisinin]  1.06
4. CN(C)[C@@H]1C(=O)C(C(N)=O)=C(O)[C@@]2(O)C(=O)C3=C(O)c4c(O)ccc(Cl)c4[C@@](C)(O)[C@H]3C[C@@H]12 [Chlortetracycline HCl]  0.94
5. Oc1cccc2cccnc12 [8-Hydroxyquinoline]  0.93
6. CC1(C)SC2C(N)C(=O)N2C1C(=O)O (centres undefined) [6-Aminopenicillanic acid]  0.55
7. C=C(C)[C@H]1Cc2c(ccc3c2O[C@@H]2COc4cc(OC)c(OC)cc4[C@@H]2C3=O)O1 [Rotenone (Barbasco)]  0.51
8. C[C@H]1O[C@H](O[C@H]2[C@H](O)[C@@H](O)[C@@H](O)[C@H](O)[C@@H]2O)[C@@H](N)C[C@@H]1NC(=N)C(=O)O [Kasugamycin hydrochloride]  0.49
9. COc1ccc2c(c1)[C@]13CCCC[C@@H]1[C@H](C2)N(C)CC3 [Dextromethorphan hydrobromide hydrate]  0.44
10. CC(=O)OCC1=C(C(=O)O)N2C(=O)C(N)C2SC1 (centres undefined) [7-Aminocephalosporanic acid]  0.4
11. COC(=O)C1=CCCN(C)C1 [Arecoline HBr]  0.32
12. C=CC[C@]1(O)CC[C@H]2[C@@H]3CCC4=CC(=O)CCC4=C3C=C[C@@]21C [Altrenogest]  0.24
13. Nc1nc(N)nc(NC2CC2)n1 [Cyromazine]  0.14
14. COc1cc2c(cc1OC)C1CC(=O)C(CC(C)C)CN1CC2 (centres undefined) [Tetrabenazine (Xenazine)]  0.02
15. Nc1ccncc1 [4-Aminopyridine]  -0.01
16. CC(C)(O)C(Cl)(Cl)Cl [Chlorobutanol]  -0.15
17. CCN1CC2(OC(=O)c3ccccc3NC(C)=O)CCC(OC)C34C1C(CC23)C1(O)CC(OC)C2CC4C1(O)C2OC (centres undefined) [Lappaconitine]  -0.16
18. CCN(CC)CCOC(=O)C(O)(c1ccccc1)c1ccccc1 [Benactyzine hydrochloride]  -0.16
19. CCN(C)C(=O)Oc1cccc([C@H](C)N(C)C)c1 [Rivastigmine Tartrate]  -0.17
20. CN[C@@H]1[C@@H](O)[C@@H](O[C@@H]2[C@@H](O)[C@H](O[C@H]3O[C@H](CN)CC[C@H]3N)[C@@H](N)C[C@H]2N)OC[C@]1(C)O.CN[C@@H]1[C@@H](O)[C@@H](O[C@@H]2[C@@H](O)[C@H](O[C@H]3O[C@H]([C@@H](C)N)CC[C@H]3N)[C@@H](N)C[C@H]2N)OC[C@]1(C)O.CN[C@@H]1[C@@H](O)[C@@H](O[C@@H]2[C@@H](O)[C@H](O[C@H]3O[C@H]([C@@H](C)NC)CC[C@H]3N)[C@@H](N)C[C@H]2N)OC[C@]1(C)O [Gentamicin Sulfate]  -0.2
21. Cc1cc(C(C#N)c2ccc(Cl)cc2)c(Cl)cc1NC(=O)c1cc(I)cc(I)c1O (centres undefined) [Closantel]  -0.23
22. COc1ccc(C=O)cc1 [p-Anisaldehyde]  -0.35
23. C[N+]12CCC(CC1)C(OC(=O)C(O)(c1ccccc1)c1ccccc1)C2 (centres undefined) [Clidinium Bromide]  -0.48
24. O=[N+]([O-])C(Br)(CO)CO [Bronopol]  -0.52
25. CC(NC(C)(C)C)C(=O)c1cccc(Cl)c1 (centres undefined) [Amfebutamone (Bupropion) HCl]  -0.63
26. CC[C@H]1[C@@H]2C[C@H]3[C@@H]4N(C)c5ccccc5[C@]45C[C@@H]([C@@H]2[C@H]5O)N3[C@@H]1O [Ajmaline]  -0.87
27. CNC1CC(N)C(O)C(OC2OC(CO)C(O)C3OC4(OC(C(N)CO)C(O)C(O)C4O)OC23)C1O (centres undefined) [Hygromycin B]  -0.88
28. CN1C(=O)COc2c(C(=O)NC3CN4CCC3CC4)cc(Cl)cc21 (centres undefined) [Azasetron HCl]  -0.91
29. O=C(O[C@H]1C[N+]2(CCCOc3ccccc3)CCC1CC2)C(O)(c1cccs1)c1cccs1 [Aclidinium Bromide]  -0.92
30. CN1[C@@H]2C[C@@H](OC(=O)[C@H](CO)c3ccccc3)C[C@H]1[C@@H]1O[C@@H]12 [Scopolamine HBr]  -0.96
31. COc1ccc(C(CN(C)C)C2(O)CCCCC2)cc1 (centres undefined) [Venlafaxine HCl]  -0.98
32. CC[C@@]1(O)C(=O)OCc2c1cc1n(c2=O)Cc2cc3ccccc3nc2-1 [Camptothecin]  -1.03
33. C[C@@H]1O[C@@H](O[C@H]2C[C@@H](O)[C@]3(CO)[C@H]4[C@H](O)C[C@]5(C)[C@@H](C6=CC(=O)OC6)CC[C@]5(O)[C@@H]4CC[C@]3(O)C2)[C@H](O)[C@H](O)[C@H]1O [Ouabain]  -1.13
34. NCCc1c[nH]c2ccc(O)cc12 [Serotonin HCl]  -1.54
